From PubChem BioAssay
Hits are enriched below; roughly 1.1% of the tested compounds scored in any of these assays.
HTR5A inv ctr: counter-screen for OPRM1-OPRD1 inverse agonists: human HTR5A inverse agonism; P47898; HTR5A cell line, luminescence; inhibition, % at 9.3 µM; 340,000 compounds, 0.083% hits; AID 504634; in the data active = inhibition mostly above about 23%, no sharp cut-off; inactive = mostly below about 18%
Target sequence (P47898 whole entry, looked up): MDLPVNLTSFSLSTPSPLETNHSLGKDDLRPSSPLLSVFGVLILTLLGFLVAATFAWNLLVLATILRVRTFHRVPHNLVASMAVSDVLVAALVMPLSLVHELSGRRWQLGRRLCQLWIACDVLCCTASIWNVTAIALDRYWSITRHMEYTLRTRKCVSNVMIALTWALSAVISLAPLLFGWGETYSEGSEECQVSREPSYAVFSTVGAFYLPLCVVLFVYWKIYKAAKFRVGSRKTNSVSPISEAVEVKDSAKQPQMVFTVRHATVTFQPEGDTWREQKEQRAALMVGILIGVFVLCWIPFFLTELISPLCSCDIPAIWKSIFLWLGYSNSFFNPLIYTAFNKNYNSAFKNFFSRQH
MOR-DOR ag: agonists of human mu-delta opioid receptor heterodimerization; P35372+P41143; cells, OPRM1-OPRD1 heterodimerization, luminescence; activation, % at 9.3 µM; 340,000 compounds, 0.3% hits; AID 504326; in the data active = activation above about 18%
MOR-DOR inv ag-1: inverse agonists of human mu-delta opioid receptor heterodimerization; P35372+P41143; cell-based MOR-DOR heterodimer luminescence, inverse agonism; inhibition, % at 9.3 µM; 340,000 compounds, 0.21% hits; AID 504357; in the data active = inhibition above about 22%, passing the limit was not always enough
HTR5A ag ctr: HTR5A agonism, opioid heterodimer counter-screen. activation, % at 9.3 µM. AID 504692. HTR5A agonist assay, luminescence, cell-based. P47898. 340,000 compounds, 0.61% hits; in the data active = activation mostly above about 9.5%, no sharp cut-off; inactive = mostly below about 7.6%
MOR-DOR inv ag-2: counter-screen for HTR5A inverse agonists: OPRM1-OPRD1 heterodimerization inverse agonism; shares compounds with HTR5A inv ctr; U2OS counter-screen cells, complementation luminescence; AID 504912; 190 tested, under 10 active; inhibition, % at 9.3 µM
HTR5A inv conf: HTR5A (human) inverse agonism, confirmation | shares compounds with HTR5A inv ctr | HTR5A-expressing cells, luminescence | 190 tested, under 10 active | inhibition, % at 9.3 µM
A number is an active result. Unless noted, no rule for the calls is given here.

Clc1cccc(Cl)c1CO/N=C/c1cccs1 was read as HTR5A inv ctr inactive, MOR-DOR ag inactive, MOR-DOR inv ag-1 inactive and HTR5A ag ctr inactive.
`O=[N+]([O-])c1cccc(C=NNc2ccc3ccccc3n2)c1O` gave HTR5A inv ctr 35, MOR-DOR ag inactive, MOR-DOR inv ag-1 inactive, HTR5A ag ctr inactive, MOR-DOR inv ag-2 inactive and HTR5A inv conf 47.
For COc1cc(C(=O)Nc2nc(-c3cc(C)ccc3C)c(C)s2)ccc1OCC(=O)Nc1ccc(F)cc1 the results were HTR5A inv ctr inactive, MOR-DOR ag inactive, MOR-DOR inv ag-1 inactive and HTR5A ag ctr inactive.
For O=C(O)Cc1ccc(C(=O)c2cccs2)s1 the results were HTR5A inv ctr inactive, MOR-DOR ag inactive, MOR-DOR inv ag-1 inactive and HTR5A ag ctr inactive.
`Cc1cccc(C)c1OCC(=O)NC1CC1` gave HTR5A inv ctr inactive, MOR-DOR ag inactive, MOR-DOR inv ag-1 inactive and HTR5A ag ctr inactive.
`Cn1nc(C(F)(F)F)c2cc(C(=O)Nc3ccc(Cl)cc3)sc21` gave HTR5A inv ctr inactive, MOR-DOR ag inactive, MOR-DOR inv ag-1 inactive and HTR5A ag ctr inactive.
For O=C(CS(=O)(=O)Cc1ccccc1)Nc1ccc(Br)cc1F the results were HTR5A inv ctr inactive, MOR-DOR ag inactive, MOR-DOR inv ag-1 inactive and HTR5A ag ctr inactive.
`Cc1nc2cc(NC(=O)Nc3ccc(N4CCOCC4)cc3)ccc2n1C` gave HTR5A inv ctr 42, MOR-DOR ag inactive, MOR-DOR inv ag-1 inactive, HTR5A ag ctr inactive, MOR-DOR inv ag-2 inactive and HTR5A inv conf inactive.
`CC(C)(C)OC(=O)NCCc1nnc(SCC(N)=O)o1` gave HTR5A inv ctr 49, MOR-DOR ag inactive, MOR-DOR inv ag-1 inactive, HTR5A ag ctr inactive, MOR-DOR inv ag-2 inactive and HTR5A inv conf inactive.
For COc1ccc(CNc2ncnc3sccc23)cc1 the results were HTR5A inv ctr 25, MOR-DOR ag inactive, MOR-DOR inv ag-1 inactive, HTR5A ag ctr inactive, MOR-DOR inv ag-2 inactive and HTR5A inv conf inactive.
`O=C(CCNS(=O)(=O)c1ccccc1C(F)(F)F)NCCCSc1ccccc1` gave HTR5A inv ctr inactive, MOR-DOR ag inactive, MOR-DOR inv ag-1 inactive and HTR5A ag ctr inactive.
CCN(CC)C(=O)CSc1nc2ccccc2c(=O)n1OC(C)C was read as HTR5A inv ctr 38, MOR-DOR ag inactive, MOR-DOR inv ag-1 inactive, HTR5A ag ctr inactive, MOR-DOR inv ag-2 inactive and HTR5A inv conf inactive.
Screening COc1ccc(/C=C/C(=O)NC(=S)NNC(=O)c2c(-c3ccccc3)noc2C)cc1 returned HTR5A inv ctr 49, MOR-DOR ag inactive, MOR-DOR inv ag-1 inactive, HTR5A ag ctr inactive, MOR-DOR inv ag-2 inactive and HTR5A inv conf inactive.
For COCCNC(=O)CSc1c2c(nc3ccc(Cl)cc13)CCCC2 the results were HTR5A inv ctr 42.8, MOR-DOR ag inactive, MOR-DOR inv ag-1 inactive, HTR5A ag ctr inactive, MOR-DOR inv ag-2 inactive and HTR5A inv conf inactive.
Screening COc1ccc(S(=O)(=O)NNC(=O)c2csc(-n3nc(C)cc3C(F)(F)F)n2)cc1OC returned HTR5A inv ctr inactive, MOR-DOR ag inactive, MOR-DOR inv ag-1 inactive and HTR5A ag ctr inactive.
For O=C(Nc1cccc(Cl)c1N1CCCC1)c1ccc(Br)o1 the results were HTR5A inv ctr inactive, MOR-DOR ag inactive, MOR-DOR inv ag-1 inactive and HTR5A ag ctr inactive.
For Cc1nonc1CN(C)C(=O)c1cc(COc2ccc(F)cc2Cl)on1 the results were HTR5A inv ctr 41.2, MOR-DOR ag inactive, MOR-DOR inv ag-1 inactive, HTR5A ag ctr inactive, MOR-DOR inv ag-2 inactive and HTR5A inv conf inactive.
For COc1cc(/C=C2\SC(=S)N(NC(=O)c3cccnc3)C2=O)ccc1O the results were HTR5A inv ctr 22, MOR-DOR ag inactive, MOR-DOR inv ag-1 inactive, HTR5A ag ctr inactive, MOR-DOR inv ag-2 inactive and HTR5A inv conf inactive.
`CC(C)(C)C(=O)NC(=S)NNC(=O)C(c1ccccc1)c1ccccc1` gave HTR5A inv ctr 45, MOR-DOR ag inactive, MOR-DOR inv ag-1 inactive, HTR5A ag ctr inactive, MOR-DOR inv ag-2 inactive and HTR5A inv conf inactive.
Screening Cc1nc2ccc(NS(=O)(=O)c3ccc(F)c(F)c3F)cc2s1 returned HTR5A inv ctr inactive, MOR-DOR ag inactive, MOR-DOR inv ag-1 inactive and HTR5A ag ctr inactive.
`Cc1cccc(C(C(=O)NC2CCCC2)N(Cc2cccnc2)C(=O)c2csnn2)c1` (stereo not drawn) gave HTR5A inv ctr inactive, MOR-DOR ag inactive, MOR-DOR inv ag-1 inactive and HTR5A ag ctr inactive.
CSc1c(CC(=O)Nc2ccccc2)n(Cc2ccccc2)c2ccccc12 was read as HTR5A inv ctr inactive, MOR-DOR ag inactive, MOR-DOR inv ag-1 inactive and HTR5A ag ctr inactive.
Screening COc1ccc(C(=O)NC2CCCc3c2cnn3-c2ccccc2F)cc1OC (stereo not drawn) returned HTR5A inv ctr inactive, MOR-DOR ag inactive, MOR-DOR inv ag-1 inactive and HTR5A ag ctr inactive.
Screening O=[N+]([O-])c1ccc(O)c(N=Cc2sc3ccccc3c2O)c1 returned HTR5A inv ctr 46.1, MOR-DOR ag inactive, MOR-DOR inv ag-1 inactive, HTR5A ag ctr inactive, MOR-DOR inv ag-2 inactive and HTR5A inv conf inactive.
`CC(Sc1ncccn1)C(=O)NC1CCCC1` (stereo not drawn) gave HTR5A inv ctr 37, MOR-DOR ag inactive, MOR-DOR inv ag-1 inactive, HTR5A ag ctr inactive, MOR-DOR inv ag-2 inactive and HTR5A inv conf inactive.
For C=C(C)CNC(=S)Nc1nc2c(cc1C(=O)OCC)CCCC2 the results were HTR5A inv ctr inactive, MOR-DOR ag inactive, MOR-DOR inv ag-1 inactive and HTR5A ag ctr inactive.
Screening Nc1nc(/C=C/c2cccnc2)nc(-c2ccccc2O)n1 returned HTR5A inv ctr inactive, MOR-DOR ag inactive, MOR-DOR inv ag-1 inactive and HTR5A ag ctr inactive.
`Oc1cccc2ccc(/C=C/c3ccccc3Cl)nc12` gave HTR5A inv ctr 62, MOR-DOR ag inactive, MOR-DOR inv ag-1 inactive, HTR5A ag ctr inactive, MOR-DOR inv ag-2 inactive and HTR5A inv conf 47.
For Oc1cccc2ccc(/C=C/c3ccccc3Br)nc12 the results were HTR5A inv ctr 61.8, MOR-DOR ag inactive, MOR-DOR inv ag-1 inactive, HTR5A ag ctr inactive, MOR-DOR inv ag-2 inactive and HTR5A inv conf 51.3.
CCN(CC)c1ccc2nc3ccc(N)cc3[n+](-c3ccccc3)c2c1 was read as HTR5A inv ctr 36, MOR-DOR ag inactive, MOR-DOR inv ag-1 inactive, HTR5A ag ctr inactive, MOR-DOR inv ag-2 inactive and HTR5A inv conf inactive.
`COc1ccc(OCC(=O)NNC(=O)c2cc3ccccc3o2)cc1` gave HTR5A inv ctr 39, MOR-DOR ag inactive, MOR-DOR inv ag-1 inactive, HTR5A ag ctr inactive, MOR-DOR inv ag-2 inactive and HTR5A inv conf inactive.
O=C(Nc1ccncc1)c1cccc(S(=O)(=O)N2CCc3ccccc32)c1 was read as HTR5A inv ctr inactive, MOR-DOR ag inactive, MOR-DOR inv ag-1 inactive and HTR5A ag ctr inactive.
